# Results: PubChem BioAssay (NCATS)
# Results filed as inconclusive are left out. Entries that show only a call come without a potency. Calls of active or inactive are those of the source. Unless noted, calls follow the shape of the dose curve; as a rule, active = well fitted curve in the direction sought with a large enough effect; inconclusive = small, poorly fitted or top-dose-only effect, or another doubt; inactive = no such curve, though single readings can be large; an effect the other way counts as inactive or inconclusive.
# Columns and labels:
# [1] = qHTS for differential inhibitors of proliferation of Plasmodium falciparum line D10 (AID 1877);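 also: parasites grown with compound for 72 h before DNA staining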; also: potency is read from the fitted curve at half-maximal effect
# [2] = qHTS for differential inhibitors of proliferation of Plasmodium falciparum line W2 (AID 1883); settings: Potency: Plasmodium falciparum W2 proliferation inhibition;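 also: parasites grown with compound for 72 h before lysis and staining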; also: potency is read from the fitted curve at half-maximal effect
# [3] = qHTS for differential inhibitors of proliferation of Plasmodium falciparum line HB3 (AID 1886); settings: Potency: Plasmodium falciparum HB3 proliferation inhibition;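 also: parasites grown with compound for 72 h before SYBR Green readout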; also: potency is read from the fitted curve at half-maximal effect
# [4] = target: Ferritin light chain (Equus caballus) (UniProt P02791); test: qHTS Validation Assay for Identification of Novel General Anesthetics (AID 2323); also: series mostly up to about 77 µM
# Procedure, shortened: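 Horse-spleen apoferritin (10 uM) in PBS with 50% saturated 1-aminoanthracene; compounds pin-transferred, 10 min at room temperature. Fluorescence read at 380/535 nm, normalized to free 1-AMA and 1-AMA/apoferritin values; four-parameter Hill fit.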
# [5] = target: ATP-dependent DNA helicase Q1 (Homo sapiens) (UniProt P46063); test: qHTS Validation Assay for Inhibitors of RecQ-Like Dna Helicase 1 (RECQ1) (AID 2353); also: potency is read from the fitted curve at half-maximal effect
# Procedure, shortened: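 RECQ1T1 50 nM; forked duplex (20 bp + 30-nt ss tails) 200 nM, ATP 2 mM final; pH 8.0, 2 mM MgCl2, 2.5 ug/ml poly(dI-dC); 15 min compound preincubation; discontinuous kinetic read over 2 h at RT.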
# [6] = qHTS for differential inhibitors of proliferation of Plasmodium falciparum line Dd2 (AID 1882); settings: Potency: Plasmodium falciparum Dd2 proliferation inhibition; also: nearly all actives have a fitted effect of over 65% in size; also: potency is read from the fitted curve at half-maximal effect
# Procedure, shortened: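 RBC culture, 0.3% parasitemia / 2.5% Hct final; cpd added by pin tool in DMSO; 72 h, 37 C, 5% CO2; lysis buffer + SYBR Green I, o/n RT dark; FI 485/535; norm. to artemisinin 0.29 uM and DMSO.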
# [7] = target: RecQ-like DNA helicase BLM (Homo sapiens) (UniProt P54132); test: qHTS Validation Assay for Inhibitors of Bloom's syndrome helicase (BLM) (AID 2364); also: potency is read from the fitted curve at half-maximal effect
# Procedure, shortened: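 BLM 50 nM in 25 mM Tris-HCl pH 8.0, 5 mM NaCl, 2 mM MgCl2, 1 mM DTT, 0.01% Tween-20, 2.5 ug/ml poly(dI-dC); 15 min cpd preinc, RT. Start: 200 nM forked DNA + 2 mM ATP (final). TAMRA read, 2 reads 2 h apart.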
# [8] = qHTS Assay for Modulators of Human Peripheral Myelin Protein 22 (PMP22) Expression/Activity (AID 1967; active = well fitted curve in the direction sought with a large enough effect in the signal ratio; the % refers to the signal ratio)
# Procedure, shortened: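 Mouse MSC80 Schwann cells carrying Pmp22 promoter–green click beetle luciferase plus EF-alpha–red luciferase control, dosed 24 h at 37 °C. Dual-filter luminescence, overlap-corrected; %Activity from green/red ratio normalised to untreated cells, concentration-response curves fitted.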
# Chain of ATP-dependent DNA helicase Q1 (Homo sapiens) (P46063 whole entry, looked up): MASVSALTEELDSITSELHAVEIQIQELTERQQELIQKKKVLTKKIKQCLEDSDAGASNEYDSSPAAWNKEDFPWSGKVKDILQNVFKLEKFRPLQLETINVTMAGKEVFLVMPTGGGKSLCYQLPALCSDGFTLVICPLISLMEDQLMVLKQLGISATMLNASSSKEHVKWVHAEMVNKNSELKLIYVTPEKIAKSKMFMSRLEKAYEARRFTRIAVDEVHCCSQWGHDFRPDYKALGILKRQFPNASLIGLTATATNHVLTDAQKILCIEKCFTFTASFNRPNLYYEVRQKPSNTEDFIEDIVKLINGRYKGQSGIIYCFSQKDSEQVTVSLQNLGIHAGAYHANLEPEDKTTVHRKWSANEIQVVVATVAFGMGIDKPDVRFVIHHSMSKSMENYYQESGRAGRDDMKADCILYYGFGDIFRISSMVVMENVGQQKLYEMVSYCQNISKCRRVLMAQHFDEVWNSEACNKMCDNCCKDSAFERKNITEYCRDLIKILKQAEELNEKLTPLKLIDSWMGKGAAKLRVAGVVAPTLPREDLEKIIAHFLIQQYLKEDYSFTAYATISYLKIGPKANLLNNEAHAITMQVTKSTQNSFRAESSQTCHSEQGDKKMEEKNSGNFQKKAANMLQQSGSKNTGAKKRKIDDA
# Chain of RecQ-like DNA helicase BLM (Homo sapiens) (P54132 whole entry, looked up): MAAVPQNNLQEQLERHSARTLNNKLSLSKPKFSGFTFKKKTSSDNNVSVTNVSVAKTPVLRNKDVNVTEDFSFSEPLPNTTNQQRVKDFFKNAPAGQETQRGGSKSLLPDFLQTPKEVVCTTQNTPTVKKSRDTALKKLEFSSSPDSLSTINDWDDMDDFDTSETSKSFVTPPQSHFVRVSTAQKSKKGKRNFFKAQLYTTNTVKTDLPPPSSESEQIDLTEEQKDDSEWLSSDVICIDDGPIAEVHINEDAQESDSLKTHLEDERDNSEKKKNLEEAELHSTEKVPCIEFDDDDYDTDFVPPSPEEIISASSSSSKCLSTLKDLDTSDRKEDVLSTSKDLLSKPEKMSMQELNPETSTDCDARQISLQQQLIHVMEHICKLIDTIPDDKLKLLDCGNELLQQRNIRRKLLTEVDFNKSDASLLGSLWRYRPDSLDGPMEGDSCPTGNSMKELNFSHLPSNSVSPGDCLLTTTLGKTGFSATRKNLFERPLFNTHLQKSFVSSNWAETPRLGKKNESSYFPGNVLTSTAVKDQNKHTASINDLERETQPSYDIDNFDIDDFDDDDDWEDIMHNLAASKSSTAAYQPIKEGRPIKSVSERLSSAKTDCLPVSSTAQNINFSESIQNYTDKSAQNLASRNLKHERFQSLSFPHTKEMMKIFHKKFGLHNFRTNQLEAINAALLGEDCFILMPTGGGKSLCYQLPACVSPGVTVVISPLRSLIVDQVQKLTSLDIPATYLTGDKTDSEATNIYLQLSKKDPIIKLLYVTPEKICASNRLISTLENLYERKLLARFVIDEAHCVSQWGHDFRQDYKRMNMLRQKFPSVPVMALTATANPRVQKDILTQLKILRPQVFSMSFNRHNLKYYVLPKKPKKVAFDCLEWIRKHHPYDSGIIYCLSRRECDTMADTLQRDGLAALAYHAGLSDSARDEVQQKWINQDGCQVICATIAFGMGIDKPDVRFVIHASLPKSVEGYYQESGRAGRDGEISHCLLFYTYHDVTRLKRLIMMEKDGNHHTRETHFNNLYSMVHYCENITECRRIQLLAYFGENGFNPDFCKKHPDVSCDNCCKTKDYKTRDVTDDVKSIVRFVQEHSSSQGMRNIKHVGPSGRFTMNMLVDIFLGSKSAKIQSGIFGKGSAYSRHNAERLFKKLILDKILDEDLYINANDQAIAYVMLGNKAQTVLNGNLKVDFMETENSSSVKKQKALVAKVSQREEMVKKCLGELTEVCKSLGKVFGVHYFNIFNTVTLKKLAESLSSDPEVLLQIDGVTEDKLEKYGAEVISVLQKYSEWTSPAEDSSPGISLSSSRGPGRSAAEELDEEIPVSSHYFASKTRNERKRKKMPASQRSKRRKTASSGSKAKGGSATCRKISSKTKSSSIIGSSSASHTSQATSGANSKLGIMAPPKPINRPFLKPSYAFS
# Chain of Ferritin light chain (Equus caballus) (P02791 2-175 limits assumed): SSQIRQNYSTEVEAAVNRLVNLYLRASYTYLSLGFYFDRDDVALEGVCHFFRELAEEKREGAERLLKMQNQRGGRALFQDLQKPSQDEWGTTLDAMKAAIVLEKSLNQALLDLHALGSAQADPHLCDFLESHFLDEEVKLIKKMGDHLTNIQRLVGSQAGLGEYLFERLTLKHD
smiles,measurement,setting,value
CC1CCN(CC[C@H]2CCCN2S(=O)(=O)c2cccc(O)c2)CC1,Potency,[1],inactive
same,Potency,[2],8.91 µM (active)
same,Potency,[3],inactive
same,Potency,[4],inactive
same,Potency,[5],inactive
O=c1ccc2c(OCCCCc3ccccc3)c3ccoc3cc2o1,Potency,[1],12.6 µM (active)
same,Potency,[2],10 µM (active)
same,Potency,[4],inactive
same,Potency,[5],inactive
NC(N)=NC(N)=Nc1cccc(Cl)c1,Potency,[6],inactive
same,Potency,[2],5.01 µM (active)
same,Potency,[3],8.91 µM (active)
same,Potency,[5],inactive
O=C(O)c1cc2cc(F)ccc2[nH]1,Potency,[1],inactive
same,Potency,[6],inactive
same,Potency,[4],inactive
same,Potency,[5],inactive
same,Potency,[7],inactive
CCN(CC)CCCCCCCCOC(=O)c1cc(OC)c(OC)c(OC)c1,Potency,[6],8.91 µM (active)
same,Potency,[2],3.55 µM (active)
same,Potency,[4],inactive
same,Potency,[5],inactive
same,Potency,[7],inactive
O=C1Cc2c([nH]c3ccc(Br)cc23)-c2ccccc2N1,Potency,[1],11.2 µM (active)
same,Potency,[2],10 µM (active)
same,Potency,[3],12.6 µM (active)
same,Potency,[4],inactive
same,Potency,[5],inactive
CCCn1c(=O)c2[nH]c(-c3ccc(S(=O)(=O)O)cc3)nc2n(CCC)c1=O,Potency,[1],inactive
same,Potency,[6],inactive
same,Potency,[5],inactive
same,Potency,[7],inactive
Fc1ccc(CN(C2=NCCN2)c2c(Cl)cccc2Cl)cc1,Potency,[6],7.94 µM (active)
same,Potency,[2],3.55 µM (active)
same,Potency,[4],inactive
same,Potency,[5],inactive
same,Potency,[7],inactive
O=C(N[C@@H](Cc1ccccc1)C(=O)CCl)OCc1ccccc1,Potency,[6],11.2 µM (active)
same,Potency,[2],8.91 µM (active)
same,Potency,[3],14.1 µM (active)
same,Potency,[5],inactive
Cc1cccc(C2CN(C)CCc3c2cc(O)c(O)c3Cl)c1 (stereo not drawn),Potency,[1],11.2 µM (active)
same,Potency,[2],7.08 µM (active)
same,Potency,[3],12.6 µM (active)
same,Potency,[4],inactive
same,Potency,[5],inactive
same,Potency,[7],inactive
Cn1c(=O)[nH]c2ncn(C)c2c1=O,Potency,[6],inactive
same,Potency,[2],inactive
same,Potency,[3],12.6 µM (active)
same,Potency,[4],inactive
same,Potency,[5],inactive
CC[C@@H]1Cc2cc(O)ccc2C2=C1c1ccc(O)cc1C[C@H]2CC,Potency,[1],11.2 µM (active)
same,Potency,[2],4.47 µM (active)
same,Potency,[3],11.2 µM (active)
same,Potency,[4],inactive
same,Potency,[5],inactive
CC1=C(/C=C/C(C)=C/C=C/C(C)=C\C(=O)O)C(C)(C)CCC1,Potency,[6],10 µM (active)
same,Potency,[2],8.91 µM (active)
same,Potency,[3],10 µM (active)
same,Potency,[5],inactive
C[C@H](NC(=O)/C(C#N)=C/c1ccc(O)c(O)c1)c1ccccc1,Potency,[1],12.6 µM (active)
same,Potency,[2],10 µM (active)
same,Potency,[3],12.6 µM (active)
same,Potency,[5],inactive
CN(C)CCC(c1ccc(Br)cc1)c1ccccn1 (stereo not drawn),Potency,[1],inactive
same,Potency,[2],0.891 µM (active)
same,Potency,[3],inactive
same,outcome,[8],inactive
same,Potency,[4],inactive
same,Potency,[5],inactive
same,Potency,[7],inactive
O=c1cc(-c2ccccc2)[nH]c2nc(Cl)ccc12,Potency,[6],inactive
same,Potency,[2],10 µM (active)
same,Potency,[4],inactive
same,Potency,[5],inactive
O=c1onc2cnc3ccccc3n12,Potency,[6],inactive
same,Potency,[2],inactive
same,Potency,[3],5.62 µM (active)
same,Potency,[4],inactive
same,Potency,[5],inactive
same,Potency,[7],inactive
COC(=O)C1=C(C)NC(C)=C([N+](=O)[O-])C1c1ccccc1C(F)(F)F (stereo not drawn),Potency,[1],inactive
same,Potency,[2],12.6 µM (active)
same,Potency,[5],inactive
Cn1c(=O)c2[nH]c(C3CCCC3)nc2n(C)c1=O,Potency,[1],inactive
same,Potency,[6],inactive
same,Potency,[4],inactive
same,Potency,[5],inactive
same,Potency,[7],inactive
CCCC[C@@]1(C2CCCC2)Cc2cc(OCC(=O)O)c(Cl)c(Cl)c2C1=O,Potency,[6],inactive
same,Potency,[2],10 µM (active)
same,outcome,[8],inactive
same,Potency,[5],inactive
COc1cc(/C=C(\C#N)C(=O)c2ccc(O)c(O)c2)cc(I)c1O,Potency,[6],inactive
same,Potency,[5],4.47 µM (active)
same,Potency,[7],10 µM (active)
NCCNS(=O)(=O)c1cccc2c(Cl)cccc12,Potency,[2],6.31 µM (active)
same,Potency,[5],inactive
same,Potency,[7],inactive
COc1cc([C@@H]2c3cc4c(cc3[C@H](O)C3COC(=O)[C@@H]32)OCO4)cc(OC)c1OC (stereo partly drawn),outcome,[8],inactive
same,Potency,[5],inactive
same,Potency,[7],inactive
CC(/C=C/c1cccc(Oc2ccc(F)cc2)c1)N(O)C(N)=O (stereo not drawn),Potency,[2],10 µM (active)
same,Potency,[5],inactive
Nc1nc2ccc(Cl)cc2c2nc(-c3ccco3)nn12,Potency,[5],inactive
same,Potency,[7],inactive
COc1ccccc1N1CCN(CCN(C(=O)c2ccc(F)cc2)c2ccccn2)CC1,Potency,[2],8.91 µM (active)
same,Potency,[5],inactive
S=C(S)N1CCCC1,Potency,[4],inactive
same,Potency,[5],inactive
same,Potency,[7],inactive
C/C(=C\c1ccc(C(=O)O)cc1)c1ccc2c(c1)C(C)(C)CCC2(C)C,Potency,[6],inactive
same,Potency,[3],inactive
Cc1nc2c(OCc3ccccc3)cccn2c1CC#N,Potency,[6],inactive
same,Potency,[3],inactive
same,Potency,[4],inactive
same,Potency,[5],inactive
CCC(=O)N1CCN(C(=O)c2ccccc2)CC1,Potency,[6],inactive
same,Potency,[4],inactive
same,Potency,[5],inactive
O=C1Nc2ccc(I)cc2/C1=C/c1cc(Br)c(O)c(Br)c1,Potency,[2],15.8 µM (active)
same,Potency,[3],10 µM (active)
same,Potency,[5],inactive
Cc1ccccc1/C=C/C1=NCCN1,Potency,[2],12.6 µM (active)
same,Potency,[3],12.6 µM (active)
same,Potency,[4],inactive
same,Potency,[5],inactive
same,Potency,[7],inactive
O=C(c1ccc2c(c1)OCCO2)N1CCCCC1,Potency,[6],inactive
same,outcome,[8],inactive
same,Potency,[7],inactive
CC[C@H](NC(=O)c1c(C)c(-c2ccccc2)nc2ccccc12)c1ccccc1,Potency,[2],8.91 µM (active)
same,Potency,[3],12.6 µM (active)
same,Potency,[5],inactive
CCCCCCCCCC[Si](C)(C)CCC(=O)NC(Cc1ccc(C)cc1)c1ccccc1 (stereo not drawn),Potency,[5],inactive
O=C1OC(=O)C2C3CCC(O3)C12 (stereo not drawn),Potency,[6],inactive
same,Potency,[4],inactive
same,Potency,[5],inactive
same,Potency,[7],inactive
N[C@@H](Cc1c[nH]c2ccccc12)C(=O)O,Potency,[6],inactive
same,Potency,[4],inactive
same,Potency,[5],inactive
Cn1cc(C(=O)OCC2CCN(CCNS(C)(=O)=O)CC2)c2ccccc21,Potency,[2],8.91 µM (active)
same,Potency,[4],inactive
same,Potency,[5],inactive
same,Potency,[7],inactive
NOCC(=O)O,Potency,[6],inactive
same,outcome,[8],inactive
same,Potency,[4],inactive
same,Potency,[5],inactive
same,Potency,[7],inactive
O=C1NC(=O)c2cc(Nc3ccccc3)c(Nc3ccccc3)cc21,Potency,[2],10 µM (active)
same,Potency,[3],8.91 µM (active)
same,Potency,[4],inactive
same,Potency,[5],inactive
CCCn1c(=O)c2[nH]c(C3CCCC3)nc2n(CCC)c1=O,Potency,[6],inactive
same,Potency,[3],inactive
same,Potency,[4],inactive
same,Potency,[5],inactive
same,Potency,[7],inactive
N=C(N)SCCN,Potency,[6],inactive
same,outcome,[8],inactive
same,Potency,[5],inactive
same,Potency,[7],inactive
OC1(c2ccc(Cl)cc2)CCN(Cc2c[nH]c3ccccc23)CC1,Potency,[5],inactive
same,Potency,[7],inactive
O=c1[nH]c2ccccc2c2ccccc12,Potency,[6],inactive
same,Potency,[3],inactive
same,Potency,[4],inactive
same,Potency,[5],inactive
O=C(O)C1=CC(=C(c2ccc(O)c(C(=O)O)c2)c2ccc(O)c(C(=O)O)c2)C=CC1=O,Potency,[6],inactive
same,Potency,[4],inactive
same,Potency,[7],0.794 µM (active)
Cn1c(=O)c2[nH]c(-c3ccc(S(=O)(=O)O)cc3)nc2n(C)c1=O,Potency,[6],inactive
same,outcome,[8],inactive
same,Potency,[5],inactive
same,Potency,[7],inactive
COc1cccc(OC)c1OCCNCC1CSc2ccccc2O1 (stereo not drawn),Potency,[2],3.98 µM (active)
same,Potency,[3],12.6 µM (active)
same,Potency,[4],inactive
same,Potency,[5],inactive
same,Potency,[7],inactive
NC(N)=NC(N)=Nc1ccccc1,Potency,[6],inactive
same,outcome,[8],inactive
same,Potency,[4],inactive
same,Potency,[5],inactive
OC[C@H]1O[C@@H](n2cnc3cncnc32)[C@H](O)[C@@H]1O,Potency,[6],inactive
same,outcome,[8],inactive
same,Potency,[4],inactive
same,Potency,[5],inactive
CC(=O)O[C@H]1CC2(C)[C@@H](C[C@@H](O)[C@H]3[C@@]4(C)CC[C@@H](O)[C@@H](C)[C@@H]4CC[C@@]32C)C1=C(CCC=C(C)C)C(=O)O (stereo partly drawn),Potency,[6],inactive
same,Potency,[2],10 µM (active)
same,Potency,[5],inactive
same,Potency,[7],inactive
O=C(OCCN1CCOCC1)C1(c2ccccc2)CCCCC1,Potency,[2],4.47 µM (active)
same,outcome,[8],inactive
same,Potency,[5],inactive
same,Potency,[7],inactive
Cn1c(=O)c2c(nc(/C=C/c3cccc(Cl)c3)n2C)n(C)c1=O,Potency,[2],11.2 µM (active)
same,Potency,[3],12.6 µM (active)
same,Potency,[4],inactive
same,Potency,[5],inactive
C=C1C(=O)O[C@@H]2[C@H]3O[C@]3(C)CCC=C(C)CC[C@@H]12,Potency,[2],10 µM (active)
same,Potency,[3],11.2 µM (active)
same,Potency,[5],inactive
same,Potency,[7],inactive
Nc1ccc(CCNc2ncnc3c2ncn3C2OC(CO)C(O)C2O)cc1 (stereo not drawn),Potency,[6],inactive
same,Potency,[3],inactive
same,outcome,[8],inactive
same,Potency,[5],inactive
O=C(O)C1CCNCC1,Potency,[6],inactive
same,Potency,[4],inactive
same,Potency,[5],inactive
same,Potency,[7],inactive
Cc1ccc2c(c1)C(N1CCN(C)CC1)=Nc1cccnc1N2,Potency,[2],7.08 µM (active)
same,Potency,[3],inactive
same,outcome,[8],inactive
same,Potency,[5],inactive
O=c1[nH]c(=O)c2nc3ccccc3nc2[nH]1,Potency,[6],inactive
same,Potency,[3],inactive
same,Potency,[4],inactive
same,Potency,[5],inactive
